Data: ChEMBL document CHEMBL1961873, “Compounds: GSK PKIS; Assays: Nanosyn kinase panel” (2012)

Assays:
[1] = molecular target: T1, 3-phosphoinositide-dependent protein kinase 1 (Homo sapiens) (UniProt O15530); details: at 0.1 µM;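 further: values are mean inhibition of PDK1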
T1 sequence (whole entry): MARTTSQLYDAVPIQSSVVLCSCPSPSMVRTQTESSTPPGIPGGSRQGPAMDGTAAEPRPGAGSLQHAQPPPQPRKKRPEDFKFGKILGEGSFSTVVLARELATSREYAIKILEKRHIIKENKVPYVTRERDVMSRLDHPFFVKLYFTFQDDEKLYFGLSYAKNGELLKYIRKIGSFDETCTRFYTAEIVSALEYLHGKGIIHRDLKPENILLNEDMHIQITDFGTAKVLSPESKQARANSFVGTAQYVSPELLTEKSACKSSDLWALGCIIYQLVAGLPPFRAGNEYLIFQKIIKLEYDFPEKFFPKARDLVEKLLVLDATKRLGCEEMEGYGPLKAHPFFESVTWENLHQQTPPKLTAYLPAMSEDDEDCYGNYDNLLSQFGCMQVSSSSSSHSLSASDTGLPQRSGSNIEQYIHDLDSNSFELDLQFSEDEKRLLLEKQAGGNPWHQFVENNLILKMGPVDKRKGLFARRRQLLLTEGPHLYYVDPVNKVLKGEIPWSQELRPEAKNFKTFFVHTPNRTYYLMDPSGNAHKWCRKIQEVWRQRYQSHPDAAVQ

[2] = molecular target: cAMP-dependent protein kinase catalytic subunit alpha (Homo sapiens) (UniProt P17612); details: at 0.1 µM
[3] = molecular target: cAMP-dependent protein kinase catalytic subunit alpha (Homo sapiens) (UniProt P17612); details: at 1 µM
[4] = molecular target: Protein kinase C alpha type (Homo sapiens) (UniProt P17252); details: at 0.1 µM
[5] = molecular target: Protein kinase C alpha type (Homo sapiens) (UniProt P17252); details: at 1 µM
[6] = molecular target: Protein kinase C beta type (Homo sapiens) (UniProt P05771); details: at 0.1 µM
[7] = molecular target: Protein kinase C beta type (Homo sapiens) (UniProt P05771); details: at 1 µM
[8] = molecular target: Protein kinase C eta type (Homo sapiens) (UniProt P24723); details: at 0.1 µM
[9] = molecular target: Protein kinase C eta type (Homo sapiens) (UniProt P24723); details: at 1 µM
[10] = molecular target: Protein kinase C gamma type (Homo sapiens) (UniProt P05129); details: at 0.1 µM
[11] = molecular target: Protein kinase C gamma type (Homo sapiens) (UniProt P05129); details: at 1 µM
[12] = molecular target: T2, Protein kinase C iota type (Homo sapiens) (UniProt P41743); details: at 0.1 µM
T2 sequence (whole entry): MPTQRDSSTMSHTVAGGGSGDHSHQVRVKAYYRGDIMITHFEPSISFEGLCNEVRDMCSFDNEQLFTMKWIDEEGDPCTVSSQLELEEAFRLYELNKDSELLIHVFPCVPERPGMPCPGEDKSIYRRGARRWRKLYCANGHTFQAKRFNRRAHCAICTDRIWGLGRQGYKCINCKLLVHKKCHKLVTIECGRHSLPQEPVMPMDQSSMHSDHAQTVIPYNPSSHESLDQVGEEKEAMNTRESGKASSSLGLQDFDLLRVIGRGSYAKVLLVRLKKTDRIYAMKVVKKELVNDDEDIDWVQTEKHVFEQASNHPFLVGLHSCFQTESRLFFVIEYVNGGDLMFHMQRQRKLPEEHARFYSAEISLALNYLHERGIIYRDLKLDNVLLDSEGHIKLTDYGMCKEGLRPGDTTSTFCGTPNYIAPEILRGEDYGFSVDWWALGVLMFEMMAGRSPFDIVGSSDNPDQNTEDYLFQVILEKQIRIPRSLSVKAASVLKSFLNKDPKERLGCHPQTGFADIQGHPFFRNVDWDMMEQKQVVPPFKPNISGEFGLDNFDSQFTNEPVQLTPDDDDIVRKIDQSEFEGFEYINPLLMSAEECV

[13] = molecular target: T2, Protein kinase C iota type (Homo sapiens); details: at 1 µM
[14] = molecular target: Protein kinase C theta type (Homo sapiens) (UniProt Q04759); details: at 0.1 µM
[15] = molecular target: Protein kinase C theta type (Homo sapiens) (UniProt Q04759); details: at 1 µM
[16] = molecular target: Protein kinase C beta type (Homo sapiens) (UniProt P05771); details: at 0.1 µM; remark: listed apart in the source
[17] = molecular target: Protein kinase C beta type (Homo sapiens) (UniProt P05771); details: at 1 µM; remark: listed apart in the source
[18] = molecular target: T3, Serine/threonine-protein kinase D1 (Homo sapiens) (UniProt Q15139); details: at 0.1 µM
T3 sequence (whole entry): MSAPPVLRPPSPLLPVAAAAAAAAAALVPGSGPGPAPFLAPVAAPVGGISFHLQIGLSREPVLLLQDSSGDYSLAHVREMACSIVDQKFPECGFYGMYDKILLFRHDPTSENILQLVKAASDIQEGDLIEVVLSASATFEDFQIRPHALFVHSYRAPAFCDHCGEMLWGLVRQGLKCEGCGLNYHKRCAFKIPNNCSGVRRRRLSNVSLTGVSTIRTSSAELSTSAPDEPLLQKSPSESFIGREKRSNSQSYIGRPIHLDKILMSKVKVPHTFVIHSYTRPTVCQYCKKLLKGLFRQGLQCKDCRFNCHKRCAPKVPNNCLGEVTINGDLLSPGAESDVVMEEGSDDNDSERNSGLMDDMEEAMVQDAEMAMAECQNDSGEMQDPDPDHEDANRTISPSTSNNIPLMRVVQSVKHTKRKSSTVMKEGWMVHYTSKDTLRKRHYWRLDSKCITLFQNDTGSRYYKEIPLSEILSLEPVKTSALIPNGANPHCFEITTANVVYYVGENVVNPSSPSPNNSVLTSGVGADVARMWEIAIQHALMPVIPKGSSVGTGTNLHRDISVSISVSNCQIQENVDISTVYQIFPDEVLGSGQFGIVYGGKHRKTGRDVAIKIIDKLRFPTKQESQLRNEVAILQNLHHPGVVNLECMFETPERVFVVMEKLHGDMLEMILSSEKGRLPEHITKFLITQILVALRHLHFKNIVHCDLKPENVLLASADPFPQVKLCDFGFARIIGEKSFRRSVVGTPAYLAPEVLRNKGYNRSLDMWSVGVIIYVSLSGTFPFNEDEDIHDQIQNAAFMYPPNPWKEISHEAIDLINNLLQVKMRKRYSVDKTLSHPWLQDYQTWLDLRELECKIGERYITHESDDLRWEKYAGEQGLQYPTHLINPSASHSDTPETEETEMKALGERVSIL

[19] = molecular target: T3, Serine/threonine-protein kinase D1 (Homo sapiens); details: at 1 µM
[20] = molecular target: T4, Serine/threonine-protein kinase D2 (Homo sapiens) (UniProt Q9BZL6); details: at 0.1 µM;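 further: reported percent inhibition values are means, part of the GSK PKIS kinase panel screen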
T4 sequence (whole entry): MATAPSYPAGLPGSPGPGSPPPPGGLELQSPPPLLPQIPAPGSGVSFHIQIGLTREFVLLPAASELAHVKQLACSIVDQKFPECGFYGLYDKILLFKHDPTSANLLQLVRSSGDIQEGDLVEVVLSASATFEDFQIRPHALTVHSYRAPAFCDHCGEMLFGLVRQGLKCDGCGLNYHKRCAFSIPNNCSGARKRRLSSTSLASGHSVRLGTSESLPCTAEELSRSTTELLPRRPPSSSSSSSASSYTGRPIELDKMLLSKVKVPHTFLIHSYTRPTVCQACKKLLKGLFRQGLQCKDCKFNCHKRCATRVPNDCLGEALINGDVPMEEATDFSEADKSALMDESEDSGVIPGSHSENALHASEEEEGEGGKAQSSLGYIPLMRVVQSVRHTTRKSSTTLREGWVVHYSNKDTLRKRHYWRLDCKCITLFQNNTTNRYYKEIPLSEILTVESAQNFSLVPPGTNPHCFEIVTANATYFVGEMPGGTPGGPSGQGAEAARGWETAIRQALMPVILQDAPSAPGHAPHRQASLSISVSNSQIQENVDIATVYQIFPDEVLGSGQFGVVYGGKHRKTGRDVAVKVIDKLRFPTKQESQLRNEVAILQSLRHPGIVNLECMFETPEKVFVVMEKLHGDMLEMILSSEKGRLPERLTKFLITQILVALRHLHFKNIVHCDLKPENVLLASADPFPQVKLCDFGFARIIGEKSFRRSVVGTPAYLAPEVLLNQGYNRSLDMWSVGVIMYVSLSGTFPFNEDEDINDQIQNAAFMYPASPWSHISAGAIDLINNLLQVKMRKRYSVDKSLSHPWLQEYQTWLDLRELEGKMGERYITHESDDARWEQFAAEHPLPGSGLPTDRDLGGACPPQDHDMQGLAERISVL

Protein kinase C theta type (Homo sapiens), sequence (Q04759 whole entry, looked up): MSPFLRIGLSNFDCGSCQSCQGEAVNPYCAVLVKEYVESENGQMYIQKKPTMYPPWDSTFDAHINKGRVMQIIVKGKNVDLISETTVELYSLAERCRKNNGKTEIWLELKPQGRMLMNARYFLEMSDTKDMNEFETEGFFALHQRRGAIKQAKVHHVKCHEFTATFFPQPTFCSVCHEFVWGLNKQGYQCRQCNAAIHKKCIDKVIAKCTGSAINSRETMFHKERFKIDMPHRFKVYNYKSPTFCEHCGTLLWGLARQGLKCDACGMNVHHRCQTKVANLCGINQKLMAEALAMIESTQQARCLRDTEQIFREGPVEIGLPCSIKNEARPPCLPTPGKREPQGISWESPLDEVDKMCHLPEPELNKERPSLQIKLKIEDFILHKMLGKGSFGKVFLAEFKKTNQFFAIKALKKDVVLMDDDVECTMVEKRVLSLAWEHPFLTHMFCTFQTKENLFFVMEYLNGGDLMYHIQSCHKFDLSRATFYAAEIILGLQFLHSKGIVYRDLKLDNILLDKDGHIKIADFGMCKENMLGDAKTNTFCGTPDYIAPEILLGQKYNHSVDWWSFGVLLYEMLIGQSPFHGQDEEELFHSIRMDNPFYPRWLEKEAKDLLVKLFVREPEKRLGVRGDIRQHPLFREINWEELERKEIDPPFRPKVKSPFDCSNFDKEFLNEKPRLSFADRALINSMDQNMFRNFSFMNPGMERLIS
Protein kinase C beta type (Homo sapiens), sequence (P05771 2-671 limits assumed): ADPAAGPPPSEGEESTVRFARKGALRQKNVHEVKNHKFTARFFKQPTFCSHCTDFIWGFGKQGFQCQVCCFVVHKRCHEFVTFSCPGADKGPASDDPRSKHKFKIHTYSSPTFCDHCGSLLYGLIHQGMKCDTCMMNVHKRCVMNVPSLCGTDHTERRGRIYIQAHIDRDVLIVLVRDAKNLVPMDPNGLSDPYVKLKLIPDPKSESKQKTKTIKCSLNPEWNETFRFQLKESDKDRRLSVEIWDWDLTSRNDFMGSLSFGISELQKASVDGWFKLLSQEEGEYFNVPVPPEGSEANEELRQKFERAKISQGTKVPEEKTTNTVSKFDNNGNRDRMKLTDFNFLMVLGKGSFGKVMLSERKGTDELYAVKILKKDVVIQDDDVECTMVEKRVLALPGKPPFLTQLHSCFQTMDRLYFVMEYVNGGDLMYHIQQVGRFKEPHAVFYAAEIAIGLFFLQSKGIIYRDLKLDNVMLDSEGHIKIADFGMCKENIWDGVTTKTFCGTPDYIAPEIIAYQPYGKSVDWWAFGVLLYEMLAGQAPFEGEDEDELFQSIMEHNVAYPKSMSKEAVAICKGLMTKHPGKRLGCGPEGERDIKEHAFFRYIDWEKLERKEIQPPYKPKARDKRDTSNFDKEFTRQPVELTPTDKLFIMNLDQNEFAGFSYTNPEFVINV
Protein kinase C eta type (Homo sapiens), sequence (P24723 whole entry): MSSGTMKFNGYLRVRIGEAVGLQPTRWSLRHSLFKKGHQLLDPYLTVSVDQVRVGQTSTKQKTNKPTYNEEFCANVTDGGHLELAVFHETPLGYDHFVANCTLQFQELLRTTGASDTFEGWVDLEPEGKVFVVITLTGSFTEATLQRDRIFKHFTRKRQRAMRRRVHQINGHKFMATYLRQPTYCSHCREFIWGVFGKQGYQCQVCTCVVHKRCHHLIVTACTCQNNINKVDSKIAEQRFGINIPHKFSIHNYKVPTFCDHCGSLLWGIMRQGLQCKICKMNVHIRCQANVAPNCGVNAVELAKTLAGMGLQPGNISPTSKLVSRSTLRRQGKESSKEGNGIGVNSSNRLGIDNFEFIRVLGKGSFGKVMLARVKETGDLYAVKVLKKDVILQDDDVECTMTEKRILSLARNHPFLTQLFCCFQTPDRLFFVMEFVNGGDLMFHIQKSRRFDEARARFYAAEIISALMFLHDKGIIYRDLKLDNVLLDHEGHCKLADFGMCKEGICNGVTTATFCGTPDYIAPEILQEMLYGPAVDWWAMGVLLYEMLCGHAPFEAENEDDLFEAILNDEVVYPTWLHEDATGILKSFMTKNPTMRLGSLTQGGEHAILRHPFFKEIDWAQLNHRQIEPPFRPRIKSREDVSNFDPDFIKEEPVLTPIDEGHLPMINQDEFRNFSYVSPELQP

Row | Compound | inhibition [1] | inhibition [2] | inhibition [3] | inhibition [4] | inhibition [5] | inhibition [6] | inhibition [7] | inhibition [8] | inhibition [9] | inhibition [10] | inhibition [11] | inhibition [12] | inhibition [13] | inhibition [14] | inhibition [15] | inhibition [16] | inhibition [17] | inhibition [18] | inhibition [19] | inhibition [20]
1 | COc1cc2ncn(-c3cc(OCc4ccccc4C(F)(F)F)c(C(N)=O)s3)c2cc1OC | 0.58% | -1.97% | -1.35% | -3.16% | -2.48% | 0.23% | 0.89% | 5.48% | 5.95% | -1.78% | 0.51% | 3.36% | 3.32% | 2.16% | 3.1% | 1.23% | 2% | 0.73% | 0.99% | 1.16%
2 | COc1ccccc1Nc1ncc(-c2ccccc2)o1 | 7.73% | 1.58% | 3.65% | 0.95% | 1.01% | 1.34% | -6.48% | 7.06% | 7.33% | -0.19% | 3.53% | 3.88% | 3.75% | 3.4% | 3.02% | 1.12% | 1.8% | 4.01% | 5.46% | 3.84%
3 | NC(=O)c1cccc(Nc2nccc(Nc3cccc4[nH]ncc34)n2)c1 | -1.42% | 7.26% | 10.7% | -0.39% | 14.6% | 0.67% | 2.07% | -3% | 5.2% | 0.25% | 9.98% | -0.89% | -1.43% | 0.02% | 6.28% | -1.01% | 7.52% | -1.68% | 6.22% | -1.94%
4 | c1cnn2ncc(-c3ccnc(Nc4ccc5c(c4)OCCO5)n3)c2c1 | 4.84% | 1.74% | 7.09% | 2.47% | 20.4% | 1.95% | 4.36% | 4.51% | 8.26% | 1.93% | 9.81% | 2.88% | 1.82% | 2.63% | 5.92% | 0.79% | 5.22% | 6.99% | 45.1% | 5.55%
5 | Cc1nnc(-c2ccc(C)c(-c3ccc(C(=O)Nc4cccc(C#N)c4)cc3)c2)o1 | 0.99% | 2.18% | 1.76% | 0.5% | 0.89% | -0.92% | 2.05% | 0.8% | 3.76% | 1.49% | 5.13% | -0.73% | -1.05% | 1% | 1.47% | 1.09% | 1.38% | 4.29% | 4.48% | 2.17%
6 | NCc1ccc(-c2nc(-c3ccc(Cl)c(O)c3)c(-c3ccncc3)[nH]2)cc1 | 2.25% | 1.31% | 3.95% | 0.75% | 2.46% | 5.37% | 27.9% | 1.93% | 3.81% | 0.36% | 0.42% | -0.2% | -0.02% | -0.02% | -0.18% | 0.76% | 10.8% | 0.78% | 2.64% | 1.57%
7 | CCn1c(-c2nonc2N)nc2ccncc21 | 2.45% | 0.35% | 1.02% | 0.39% | 0.41% | -0.82% | 1.95% | 1.11% | 5.32% | -2.41% | 4.26% | 0.76% | 1.92% | -0.28% | 0% | -0.19% | 0.57% | 1.02% | 3.26% | 1.34%
8 | CS(=O)(=O)CCNCc1ccc(-c2ccc3ncnc(Nc4ccc(OCc5ccccc5)c(Cl)c4)c3c2)o1 | -0.51% | -0.81% | 1.12% | 0.09% | -0.42% | -1.09% | -2.64% | 1.32% | -1.74% | 1.29% | 0.93% | 0.76% | 1.11% | 0.62% | 0.16% | -0.28% | 0.08% | -0.53% | 0.36% | -0.95%
9 | COc1cc(C=NNc2ncnc3c2cnn3-c2ccccc2)ccc1O | 3.92% | 1.37% | 1.88% | 0.49% | 3.62% | 1.19% | 4.02% | 3.68% | 0.52% | 1.8% | 12.4% | 1.32% | 5.26% | 0.44% | 0.62% | 1.72% | 5.98% | 1.65% | 3.18% | 1.16%
10 | O=C1NC(=O)C(c2ccc(Cl)cc2)=C1Nc1ccc(Cl)c(C(=O)O)c1 | 0.12% | -1.8% | -1.57% | -0.02% | -0.11% | -1.13% | -0.89% | -3.26% | -3.28% | 0.52% | 1.73% | 0.12% | 3.71% | -0.99% | -0.44% | -0.73% | 3.47% | -1.33% | 0.04% | -1.08%
11 | COc1ccc(-c2coc3ncnc(N)c23)cc1 | 0.68% | 1.5% | 1.74% | 0.29% | 1.92% | -0.46% | -0.25% | 3.06% | 2.62% | 0.83% | 3.98% | 1.44% | 3.36% | 1.7% | 1.28% | 1.62% | 2.4% | 4.27% | 6.99% | 4.87%
12 | Nc1ncnc2occ(-c3ccc(NC(=O)Nc4cc(C(F)(F)F)cc(C(F)(F)F)c4)cc3)c12 | 1.59% | 0.91% | 0.7% | 0.06% | 0.45% | -0.8% | -1.24% | 1.47% | -0.03% | 3.16% | -0.32% | 0.16% | 2.82% | 0.72% | -1.36% | 0.68% | 0.44% | 1.17% | 1.94% | 1.61%
